Results with a measured potency or affinity are listed apart.
target: Protein S100-A4 (Homo sapiens) (UniProt P26447); experiment: human S100A4 peptide interaction inhibition curves – biochemical, fluorescence polarization, cherry-picked hits, dose response (AID 687001); settings: FP, S100A4/TAMRA-myosin IIA peptide binding; series mostly up to 11 µM; activity change, negative = inhibition: at the top concentration;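 note: 0% = DMSO neutral control wells and -100% = TFP positive control wells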
Sequence (P26447 whole entry, looked up): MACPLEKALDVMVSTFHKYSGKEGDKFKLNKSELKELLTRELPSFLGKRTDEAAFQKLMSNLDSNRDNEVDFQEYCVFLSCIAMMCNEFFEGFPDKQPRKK

Activity change, negative = inhibition, inactive:
COc1ccc2c(CN3CCCC3)cc(=O)oc2c1 -1.04%, COc1ccc(NC(=O)N(C)C[C@H]2OCCCC[C@@H](C)Oc3ccc(NC(=O)NC4CCCCC4)cc3C(=O)N([C@H](C)CO)C[C@@H]2C)cc1 9.67% [at 10 µM], Cn1cc(SCC(=O)NC2CCCC2)c2ccccc21 -2.12%, CCOc1ccc(C(=O)NC2CCN(C(=O)Nc3ccc(F)cc3)CC2)cc1 2.33%, CO[C@H]1CN(C)C(=O)c2cc(NC(C)=O)ccc2OC[C@H](C)N(Cc2ccccn2)C[C@H]1C -0.609%, COC(=O)Cc1c(C)nc(SCc2ccccc2)[nH]c1=O -0.468%, CC(=O)N1CC(=O)N2[C@H](CO)[C@@H](c3ccc(-c4ccc(C#N)cc4)cc3)[C@H]2C1 8.56%, CCCC(=O)Nc1ccc2c(c1)OC[C@@H](C)N(Cc1ccc(-c3ccccn3)cc1)C[C@H](C)[C@H](OC)CN(C)C2=O 4.63%, COc1ccc(NC(=O)Nc2ccc3c(c2)CC(=O)N([C@@H](C)CO)C[C@@H](C)[C@H](CN(C)Cc2ccccc2)O3)cc1 -1.54%, C[C@@H]1CN([C@@H](C)CO)C(=O)c2cc(NC(=O)C3CC3)ccc2O[C@@H]1CN(C)Cc1ccc(Cl)c(Cl)c1 -3.49%, CCCN(CC(=O)Nc1ccccc1C)C(=O)C1CC(=O)N(c2cccc(C)c2C)C1 (centres undefined) -1.18%, CCOC(=O)C1=C(C)N(C)C(=O)NC1c1cccc2ccccc12 (centres undefined) 13.3%, Cc1cc2nnc(SCC(=O)NCC(c3ccccc3)N(C)C)n2c2ccccc12 (centres undefined) -5.05%, CCNC(=O)[C@H]1[C@H](CO)[C@H]2Cn3c(ccc(-c4ccc(F)cc4)c3=O)[C@@H]1N2C 0.752%, CCOC(=O)N1CCN(Cc2nc3cc([N+](=O)[O-])ccc3n2C)CC1 -1.02%, CN(CC(=O)NCC(=O)Nc1ccc(F)cc1)CC(=O)Nc1ccc(Cl)c(C(F)(F)F)c1 -1.23%, CCOc1cc(/C=N/NC(=O)c2ccc(N(C)S(=O)(=O)c3ccccc3)cc2)ccc1OC -6.58%, O=C(CSc1ccsc1[N+](=O)[O-])NCc1ccccc1 19.1%, CO[C@H]1CN(C)C(=O)c2ccc(NC(=O)NC(C)C)cc2OC[C@@H](C)N(C(=O)NC(C)C)C[C@H]1C 2.91%, COc1ccc(N2CCN(C(=O)[C@H](C)N3C(=O)C4CC=CCC4C3=O)CC2)cc1 (some centres undefined) 0.726%, COc1ccc(C)cc1NS(=O)(=O)c1ccc2c(c1)N(C)CCO2 -2.05%, COC(=O)c1c(NC(=O)CN(C)CC(=O)Nc2ccc(C)cc2)sc2c1CCC(C)C2 (centres undefined) 2.13%, CNS(=O)(=O)c1ccc2c(c1)[nH]c(=S)n2C -20.7%, CCCNC(=O)[C@@H]1[C@@H](CO)[C@@H]2Cn3c(cccc3=O)[C@H]1N2CCC(F)(F)F -3.13%, O=C(C[C@@H]1CC[C@H]2[C@@H](COC[C@@H](O)CN2CC2CCCCC2)O1)NCc1ccc(F)cc1 7.76%, Nc1cccc2c(=O)[nH][nH]c(=O)c12 -1.11%, O=C(Nc1ccccc1F)N[C@H]1CC[C@H](CCNC(=O)C2CCCCC2)O[C@H]1CO 0.987%, N#C[C@@H]1[C@H](c2ccccc2-c2cccc(F)c2)[C@@H](CO)N1C(=O)C1CC1 -2.63%, O=C(Nc1ccc(F)cc1)N1CCCCN2[C@H](CO)[C@H](c3ccc(C#Cc4ccccn4)cc3)[C@H]2C1 25.4%, COCC(=O)N1[C@@H](C#N)[C@H](c2ccc(-c3cccc(F)c3)cc2)[C@@H]1CO 1.65%, CCOC(=O)[C@@H]1[C@H]2COc3cc(OC)ccc3[C@@H]2N2C(=O)N(c3cccc(C)c3)C(=O)[C@]12C -3.65%, CCN(CC(=O)Nc1c(F)cccc1F)C(=O)c1ccc(OC)c(S(=O)(=O)NC2CCCC2)c1 -0.888%, Cc1noc(C)c1S(=O)(=O)N(C)C[C@H]1Oc2ccc(N(C)C)cc2CC(=O)N([C@H](C)CO)C[C@H]1C -3.08% [at 10 µM], Cc1cc(Nc2cccc(F)c2)cc(=O)n1-c1cccc(F)c1 8.17%, NC(=O)c1ccsc1NC(=O)c1ccco1 16.3%, Cc1ccc(C(=O)COC(=O)C2CC3CCCC(C2)C3=O)cc1[N+](=O)[O-] (centres undefined) -2.18%, CCOc1ccc(N(CC)C(=O)CCS(=O)(=O)c2cccc3nonc23)cc1 0.567%, CCCCNS(=O)(=O)c1ccc2nc(-c3cccnc3)cc(C(=O)NC(C)CC)c2c1 (centres undefined) 6.52%, O=C(Nc1ccccc1)N1CCCCN2[C@H](CO)[C@H](c3ccc(C#Cc4ccccn4)cc3)[C@H]2C1 18.6%

From PubChem BioAssay AID687001 (Broad Institute, 2013)
